# Source: PubChem BioAssay AID1851 (National Center for Advancing Translational Sciences (NCATS), 2009)
# About 2,600 (16%) of roughly 16,000 compounds were called active. Inconclusive results (about 20%) are left out. These entries were drawn from the full list. Values without a mark were called inactive. Calls come from the whole dose curve; as a rule, active = well fitted curve in the direction sought with a large enough effect; inconclusive = small, poorly fitted or top-dose-only effect, or effect the other way; inactive = no such curve, though single readings can be large or run the other way.
# Target: Cytochrome P450 2D6 (Homo sapiens) (UniProt P10635)
# Sequence (P10635 whole entry, looked up): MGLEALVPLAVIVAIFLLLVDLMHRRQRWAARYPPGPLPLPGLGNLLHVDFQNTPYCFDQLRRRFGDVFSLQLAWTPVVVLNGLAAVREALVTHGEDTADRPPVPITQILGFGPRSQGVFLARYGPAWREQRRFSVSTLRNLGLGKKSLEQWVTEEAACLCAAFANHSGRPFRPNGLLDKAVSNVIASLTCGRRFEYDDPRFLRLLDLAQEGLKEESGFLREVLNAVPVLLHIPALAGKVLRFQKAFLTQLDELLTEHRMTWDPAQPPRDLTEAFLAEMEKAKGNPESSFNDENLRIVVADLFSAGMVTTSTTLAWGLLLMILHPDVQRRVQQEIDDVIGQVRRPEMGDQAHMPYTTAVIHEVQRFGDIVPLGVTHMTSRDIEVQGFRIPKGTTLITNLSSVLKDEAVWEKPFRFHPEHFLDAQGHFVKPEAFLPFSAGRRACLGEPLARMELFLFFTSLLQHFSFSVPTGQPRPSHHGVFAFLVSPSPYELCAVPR
# Assay: Cytochrome panel assay with activity outcomes
# Settings: recombinant CYP, pro-luciferin dealkylation, luminescence, p450-cyp2d6; series mostly up to 57.1 µM
# % is set by controls: 0 for no effect and ±100 for the full control effect.
SMILES,AC50,"activity, negative = inhibition"
CCOC(=O)CCN1C(=O)[C@H]2[C@H]3[C@H](O)[C@H](O)C/C(=N/O[C@@H]4O[C@@H](COC(C)=O)[C@@H](OC(C)=O)[C@@H](OC(C)=O)[C@H]4OC(C)=O)[C@H]3CC[C@@H]2C1=O,3.16 µM (active),
S=C1N(c2ccccc2)C(c2ccc(Cl)cc2)N2CCCN12 (stereo unspecified),inactive,
CC(C)(C)N1C(=O)[C@H]2[C@@H]3[C@H](O)[C@H](O)CC(=O)[C@H]3CC[C@H]2C1=O,,7.18% [at 11.4 µM]
c1nc(NCCc2cnc[nH]2)c2[nH]cnc2n1,,-17.7% [at 11.4 µM]
CCCCCCCCCCCCCCCCCCOC[C@@H](COP(=O)([O-])OCC[N+](C)(C)C)OC,inactive,
O=C(O)CC[C@]1(C(=O)O)CCC(=O)c2ccccc21,,10.4% [at 11.4 µM]
COc1ccc(-c2nc3cnc(N4CCNCC4)nc3n(C3CC3)c2=O)cc1,inactive,
COC(=O)[C@H](CCSC)NC(=O)C/C=C\[C@@H](C)[C@@H](CO)OC,,8.79% [at 11.4 µM]
Cn1c(-c2ccccc2)cnc1N,11.2 µM (active),
CC(=O)OC[C@@H]1O[C@H](C/C=N\OCC[C@H]2C=C[C@H](OC(C)=O)[C@@H](COC(C)=O)O2)C=C[C@@H]1OC(C)=O,,-6.46% [at 11.4 µM]
CCN(CC)c1ccc(SS(=O)(=O)O)cc1,inactive,
Cc1ccc(C)c2sc(NC(=O)c3ccc(N4CCCCC4)c([N+](=O)[O-])c3)nc12,inactive,
O=c1c(-c2cc(F)cc(F)c2)nc2cnc(N3CCOCC3)nc2n1C[C@H]1CCCO1,inactive,
COc1ccccc1NC(=O)c1ccc(-n2cccn2)nc1,7.94 µM (active),
Cn1c(=O)n(C)c2cc(S(=O)(=O)O)ccc21,inactive,
Cc1ccc2ccccc2c1CSc1nc(N)nc2c1ncn2CC(C)C,3.98 µM (active),
Cc1ccc(C(=O)/C=C2\NCC(C)NC2=O)cc1 (stereo unspecified),inactive,
CCCC[C@H](CC)CN1CN(C[C@@H](CC)CCCC)CC(C)(N)C1,1.26 µM (active),

SMILES,AC50,"activity, negative = inhibition"
COc1ccccc1N1CCN(CCCCN2C(=O)CCC2=O)CC1,inactive,
CCOc1ccccc1/C=C(\C#N)C(N)=O,,1.77% [at 11.4 µM]
CCC/C=C(\CCC)C(NC(=O)c1cccs1)c1ccc(C(F)(F)F)cc1 (stereo unspecified),inactive,
CO[C@@H]1COC(=O)[C@H]2CCCN2C(=O)C/C=C\[C@@H](C)[C@H](OC)COC(=O)[C@H]2CCCN2C(=O)C/C=C\[C@H]1C,,9.95% [at 11.4 µM]
O=C(O)c1nnsc1-c1ccc(-c2snnc2C(=O)O)cc1,,-3.33% [at 11.4 µM]
Cc1cc(O)c(C(C)C)cc1NC(=O)Nc1cccc2ccccc12,,-5.76% [at 11.4 µM]
CCNc1ncc2nc(-c3cn(C)c4ccccc34)c(=O)n(Cc3ccc(F)cc3)c2n1,inactive,
O=c1c(-c2cc(F)cc(F)c2)nc2cncnc2n1Cc1ccccc1Cl,inactive,
N#Cc1cccc(-c2nccc(NCc3cccs3)n2)c1,20 µM (active),
CC(=O)Nc1ccc(NC(=O)CC2Nc3cccc4cccc(c34)NC2=O)cc1 (stereo unspecified),inactive,
CC(C)NC(=O)N1CCC2(CC1)CCN(S(C)(=O)=O)CC2,15.8 µM (active),
Cc1ccc(C(=O)N/N=C/c2nc3ccccc3n2C)cc1,inactive,
CCCc1nn2c(=O)c(C(c3ccc(C)cc3)c3c(O)nc4sc(CCC)nn4c3=O)c(O)nc2s1,inactive,
CO[C@H]1COC(=O)[C@H]2CCCN2C(=O)[C@@H](C)COC(=O)C/C=C\[C@@H]1C,,19.9% [at 11.4 µM]
CC1(C)[C@@H]2CC[C@]1(C)[C@@H](OC(=O)CSC#N)C2,,-15% [at 11.4 µM]
Cc1ccc(C)c(NC(=O)C2C3CCCC2C3c2ccccc2)c1 (stereo unspecified),2.82 µM (active),
O=C(O)CC1(CC(=O)O)Nc2ccccc2SC1=O,,8.66% [at 11.4 µM]
CCCCCCCNS(=O)(=O)c1cccc2c(Cl)cccc12,inactive,
